The OligoGym collection

target: CLDN23; assay: pooled miR-30 sensor sort-seq; sequence = guide strand; conditions: shRNA
Also: reference of the scale not given here.

| Sequence | sensor-assay potency score (higher = more potent) |
| --- | --- |
| TGGCCGTCGCTGTAGTACTTGA | -1.77 |
| ATGGTGCTGACGCTGCTGCGGC | -1.77 |
| TACAACTCCACGTCCACTGGCT | 0.00465 |
| TTGAGCAGGAGCCCGCAGGGCG | -1.37 |
| AAGTTGGGCTCGTCCTGCCAGC | -1.5 |
| TGTAGCTGACCTGCACCGTGAC | -0.702 |
| TCGCTGTAGTACTTGATGGCGG | -1.12 |
| TTGGGCTCGTCCTGCCAGCAGC | -1.78 |
| TAGTACTTGATGGCGGGCGCCA | -1.32 |
| TTGGTGTAGGCCTTGGGCCGCG | -1.14 |
| TTGGATGGTGCTGACGCTGCTG | -0.0148 |
| TGGATGGTGCTGACGCTGCTGC | -1.17 |

target: CLDN6; assay: as above; conditions: shRNA

| Sequence | sensor-assay potency score (higher = more potent) |
| --- | --- |
| ATGACAAAGACAATCCCAGAGG | -1.76 |
| TAGCGGGCCATGTAATGGCTGG | -1.06 |
| TTCTCCTCCACACAGGTGGTAC | -1.81 |
| TTGGGCCTCAGCCACCAGGGGG | -1.51 |
| TTTGATAAAAATGTGAGTGTAA | 0.357 |
| TTTGTTAACAGATCATTTGTTT | 0.0812 |
| ATTAGCGTCAGGACCCCTGAGA | -0.855 |
| TAGACCAGCAAGCCGAACAGGG | -0.8 |
| TAGAAGTCCCGGATGATGGCAT | 0.0775 |
| AATCCCAGAGGTGAGCACCAGG | -1.46 |
| TCCACACAGGTGGTACACTTGG | -1.58 |
| ACAAAGACAATCCCAGAGGTGA | -0.71 |

target: CLDN9; assay: as above; conditions: shRNA

| Sequence | sensor-assay potency score (higher = more potent) |
| --- | --- |
| TTGTAGAAGTCCTGGATGATGG | -1.14 |
| TCGTCCTCCACACACGTGGTAC | -1.58 |
| TTCGTCCTCCACACACGTGGTA | -0.498 |
| TAGAAGTCCTGGATGATGGCGT | 0.302 |
| ATGATGGCGTGCGCCGTCCAGC | -1.9 |
| TTGCACTGCATCTGGCCCGTGC | -0.338 |
| ATGAGCACCAGGATGCCGGCGA | -0.538 |
| TTGTCCAGTCCAGATGCACCCG | -0.545 |
| TCCACACACGTGGTACACTGGG | -1.23 |
| TAGCCCAGCCGAGGTCCGCGGG | -1.28 |
| TTTGGAGCCAACGAGCTGCTGC | -0.374 |

target: CLEC9A; assay: as above; conditions: shRNA

| Sequence | sensor-assay potency score (higher = more potent) |
| --- | --- |
| TTAATCTTCCTCAAGCTGCCAG | 0.401 |
| TAAACAATTCTCTTGACTGGTG | -0.135 |
| TTTGTAGCAGCGTGGAACCTTC | -0.937 |
| TCACAAGACAGCATGCTCCTGA | 0.87 |
